This is a sample that favours compounds with a hit; in the whole collection about 18% have one here.
TDP1 cell noCPT = qHTS for Inhibitors of human tyrosyl-DNA phosphodiesterase 1 (TDP1): qHTS in cells in absence of CPT | Potency, µM (doses to about 46.2 µM), for inactives: at the highest dose activity change, negative = growth inhibition, hits mostly inhibitors | DT40 Tdp1-/- hTDP1 cells, no CPT, ATP luminescence, 48 h | 420,000 compounds, 15% hits; further: nearly all actives have a fitted effect of over 55% in size
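Growth of hTDP1-complemented DT40 Tdp1-knockout cells is measured by ATP luminescence after at least 48 hr compound exposure at 37 °C, with DMSO substituting for the 20 nM CPT used in the parallel screen.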
DT40 TDP1 CPT = DT40-hTDP1 cell growth loss with CPT; chicken DT40 Tdp1-/-;hTDP1 cells + 20 nM CPT, ATP luminescence, 48 h; 420,000 compounds, 12% hits; Potency, µM (titrated, usually from 46.2 µM), for the others: top-dose activity change, negative = growth inhibition, actives largely listed as inhibitors; further: nearly all actives have a fitted effect of over 55% in size
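Chicken DT40 Tdp1-/- cells complemented with human TDP1, 400 cells/well, exposed to compounds plus 20 nM camptothecin for at least 48 h at 37 C; viability read as ATP content by CellTiter-Glo luminescence.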
TDP1 inh = inhibitors of human tyrosyl-DNA phosphodiesterase TDP1. Q9NUW8. recombinant TDP1, AlphaScreen DNA substrate cleavage. Potency, µM (doses to about 130 µM), without a hit: at the top dose activity change, negative = inhibition, most hits filed as inhibitors. 350,000 compounds, 0.28% hits. AID 485290; further: nearly all actives have a fitted effect of over 40% in size
Target sequence (Q9NUW8 whole entry, looked up): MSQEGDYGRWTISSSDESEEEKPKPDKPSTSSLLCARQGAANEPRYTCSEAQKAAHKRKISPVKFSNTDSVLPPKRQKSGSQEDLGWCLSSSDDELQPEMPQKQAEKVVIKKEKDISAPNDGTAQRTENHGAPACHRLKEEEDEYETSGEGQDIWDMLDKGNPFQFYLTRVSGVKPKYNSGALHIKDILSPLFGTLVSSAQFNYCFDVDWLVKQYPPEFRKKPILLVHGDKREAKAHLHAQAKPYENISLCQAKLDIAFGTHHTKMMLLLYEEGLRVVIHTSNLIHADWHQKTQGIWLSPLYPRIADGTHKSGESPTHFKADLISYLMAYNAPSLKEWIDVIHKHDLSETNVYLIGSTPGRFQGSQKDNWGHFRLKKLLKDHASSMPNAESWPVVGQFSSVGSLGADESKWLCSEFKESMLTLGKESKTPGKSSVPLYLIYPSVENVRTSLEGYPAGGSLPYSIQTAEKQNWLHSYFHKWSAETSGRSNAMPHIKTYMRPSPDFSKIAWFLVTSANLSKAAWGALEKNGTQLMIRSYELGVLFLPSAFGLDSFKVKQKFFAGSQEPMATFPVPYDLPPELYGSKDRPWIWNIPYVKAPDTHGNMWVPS
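Recombinant E. coli-expressed Tdp1 (1 nM) preincubated with compound 15 min at RT, then 5'-biotin/3'-phosphotyrosine-FITC DNA substrate (15 nM) added for 5 min. AlphaScreen beads (10 ug/ml) added, 10 min RT; tyrosine-FITC cleavage read as signal loss.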
PLK1 PBD block = blocks phosphopeptide binding to human PLK1 polo-box domain. P53350. Plk1 PBD binding of FITC phosphopeptide, fluorescence polarization. Potency, µM, for the others: max response, negative = inhibition, hits mostly inhibitors. 360,000 compounds, 2.8% hits; further: series mostly up to about 57 µM; nearly all actives have a fitted effect of over 65% in size
GCN5L2 inh = blocks human GCN5L2 histone acetyltransferase. AID 504327. 390,000 compounds, 0.21% hits. Potency, µM (top dose mostly 58.9 µM), without a hit: at the highest dose activity change, negative = inhibition, most hits filed as inhibitors. GCN5L2 HAT assay, ThioGlo1 CoA-SH fluorescence. Q92830
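Enzyme at 20nM final was mixed with library compounds for 15 min at room temperature. Peptide H3(1-25) at 75uM, acetyl-CoA at 70uM and ThioGlo1 at 50uM were then added. Plates were read immediately and after 20 min (Ex340nm/Em540nm).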
VDR inh = blocks the human vitamin D receptor; VDR-SRC2-3 peptide fluorescence polarization, 2 h; Potency, µM, inactives show max response, negative = inhibition, most hits filed as inhibitors; 400,000 compounds, 0.93% hits; AID 504847
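Compounds are added to VDR with labelled SRC2-3 coactivator peptide and held 2 h at room temperature. Inhibition of the VDR–peptide interaction is then read as a change in fluorescence polarization.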
* hit, by the source's call; ? = inconclusive; . = not tested or not shown; ! = a repeat was not active; [ ] = another dose, or the depositor's remark. The call rests on the fitted dose curve; in most records, active means well fitted curve in the direction sought with a large enough effect; inconclusive means small, poorly fitted or top-dose-only effect, or another doubt; inactive means no such curve, though single readings can be large; an effect the other way counts as inactive or inconclusive. On the % scale 0 is the no-effect control and ±100 the full control effect; potency means the concentration at half of the fitted maximal effect.

SMILES	TDP1 cell noCPT	DT40 TDP1 CPT	TDP1 inh	PLK1 PBD block	GCN5L2 inh	VDR inh
Cc1ccc(C2=NN(CC(=O)NCCc3ccccc3)C(=O)CC2)cc1	-23.3%	?	7.8%	.	-2.2%	-2.8%
Cc1ccc([N+](=O)[O-])cc1NC(=O)C(Sc1ccccc1)c1ccccc1 (centres undefined)	16.4µM*	?	2.7%	-1.8%	-7.8%	1.5%
CCOC(=O)c1c(NC(=O)CN2CCCCC2)sc(CN(C)C)c1-c1ccccc1	?	?	8.1%	-13.3%	2.7%	19.0%
COc1cccc(OC(=O)CSc2nnc(-c3ccc4c(c3)OCO4)o2)c1	-11.8%	-11.9%	0.0%	.	-10.4%	10.5%
O=c1oc(-c2cccc(Cl)c2)nc2c1cnn2-c1ccccc1	?	?	-2.0%	-3.7%	-7.2%	-4.1%
COc1ccc(C2=NOC(C(=O)NCc3ccco3)C2)cc1 (centres undefined)	2.82µM*	3.98µM*	1.6%	-0.7%	-16.2%	5.1%
CC(=O)c1c[nH]c(C(=O)NC2CCCCCC2)c1	19.7%	1.1%	2.2%	4.1%	-0.4%	9.7%
O=C(OCc1cc(=O)n2ccsc2n1)c1ccccc1NCCO	-29.8%	1.7%	44.7µM*	-15.3%	-21.5%	7.7%
CCOc1ccc(Br)cc1/C(C)=N\NC1=NCCN1	4.61µM*	5.8µM*	-7.0%	1.1%	1.7%	1.3%
CCOc1ccc(OCc2ccc(C(=O)NN=Cc3ccc[nH]3)cc2)cc1	-11.4%	-11.2%	1.5%	-15.2%	-19.2%	-14.4%
O=C(CN1CCc2ccccc21)NC(=O)NCc1ccccc1	?	?	5.3%	26.7µM*	-12.3%	-6.1%
CC(=O)CC1c2cc(F)ccc2C=C(c2ccsc2)N1c1ccc(-c2cccnc2)cc1 (centres undefined)	?	?	.	1.8%	.	.
CCn1c2c(c3cc(OCC(C)C)ccc31)CCCC2=O	20.6µM*	16.4µM*	-2.5%	-6.5%	-1.6%	3.3%
O=C(c1cc(-c2ccco2)on1)N1CCN(C(c2ccccc2)c2ccccc2)CC1	15.8µM*	15.8µM*	5.2%	-3.2%	-7.5%	-1.9%
CC(C)c1ccc(N2C(=NC(=O)C3CCCO3)SC3CS(=O)(=O)CC32)cc1 (centres undefined)	6.4%	2.3%	4.1%	-1.3%	-4.3%	2.3%
COC(=O)c1ccc(CNC(=O)Cn2cnc3c(SC)nc(N)nc32)cc1	?	23.1µM*	-0.3%	-15.2%	0.2%	-15.3%
COc1c([N+](=O)[O-])ccc(N)c1N	-20.6%	-18.2%	.	.	.	.
CCOC(=O)C1(Cc2ccccc2)CCN(Cc2ccon2)CC1	-23.3%	-25.6%	-2.8%	-2.2%	-3.4%	0.7%
Cc1ccc(-n2nc(C(=O)NC(C)C)c(=O)n(C)c2=O)cc1	-14.7%	-15.8%	6.5%	.	-2.9%	19.3%
O=C(COC(=O)c1ccc(-n2cnnn2)cc1)c1ccc(Br)cc1	1.9%	1.9%	-7.1%	0.2%	-3.9%	2.8%
COc1ccc(N(C)S(=O)(=O)c2cccc(C(=O)N3CCN(Cc4ccc5c(c4)OCO5)CC3)c2)cc1	18.4µM*	23.1µM*	-3.0%	-6.3%	-13.0%	?
C/C=C1\COC(C(=O)NCCN2CCCC2)(C(F)(F)F)C=C1C=C1CCCCC1 (centres undefined)	20.6µM*	18.4µM*	9.7%	-19.8%	.	-15.1%
O=C(Nc1ccc(F)cc1F)c1csc(-c2ccncc2)n1	-4.8%	19.8%	-2.7%	-5.0%	-2.2%	-1.1%
COc1ccccc1/C=C/C(=O)OCC(=O)NCCC1=CCCCC1	-8.5%	-4.6%	5.1%	-1.6%	-2.7%	-5.3%
CC(=O)N1c2ccc(S(=O)(=O)NCC3CCC(C(=O)Nc4cc(C)ccn4)CC3)cc2CC1C (centres undefined)	16.4µM*	18.4µM*	3.6%	-7.9%	-13.0%	-9.5%
SMILES	TDP1 cell noCPT	DT40 TDP1 CPT	TDP1 inh	PLK1 PBD block	GCN5L2 inh	VDR inh
CCOc1ccc(NC(=O)CSc2nccn(-c3ccc4c(c3)OCCO4)c2=O)cc1	14.6µM*	-27.5%	7.6%	-14.8%	-2.0%	-16.6%
Cc1ccc(Cc2c(-c3ccccc3)nc3cc(C)c(Br)c(C)n23)cc1	?	?	.	-0.4%	.	.
O=c1c(C(c2ccc(Br)cc2)c2c(O)nc3n(c2=O)CCCS3)c(O)nc2n1CCCS2	-9.7%	-101.3%	-2.4%	?	0.8%	-15.1%
CCCCCCSc1ccc(-c2nc3ccc(C)cn3c2NCc2ccccc2)cc1OC	18.4µM*	16.4µM*	-0.5%	-3.2%	-1.8%	-6.6%
CCOC(=O)C(NCCc1ccccc1F)(NC(C)=O)C(F)(F)F (centres undefined)	-2.8%	-12.8%	-2.8%	4.7%	5.8%	-6.4%
Oc1ccc(Oc2ccc3c(C(F)(F)F)cc(C(F)(F)F)nc3n2)cc1	18.4µM*	14.6µM*	3.1%	0.5%	-7.4%	-4.7%
CCOc1cc(CNCC(C)C)cc(Cl)c1OCc1ccccc1	20.6µM*	?	4.8%	-8.9%	-4.2%	-17.7%
CC(C)OCCCNC(=O)C(=O)Nc1c2c(nn1-c1ccccc1)CS(=O)(=O)C2	-16.2%	-4.6%	10.4%	.	-1.8%	-5.2%
CC1(C)CC(=O)C=C(c2ccc(COC(=O)c3cccc(C(F)(F)F)c3)cc2)C1=O	?	?	.	-0.3%	.	.
COc1ccc(NC(=O)CN2c3cccc4cccc(c34)S2(=O)=O)cc1OC	7.31µM*	?	.	?	.	.
COc1ccc(NC(=O)CNC(=O)Cn2c(C)cc3ccccc3c2=O)cc1OC	20.6µM*	13µM*	0.0%	-10.0%	-8.1%	3.9%
O=C(/C=C\Nc1ccccc1Br)c1ccc2c(c1)OCO2	?	-26.3%	7.9%	-10.7%	-15.5%	-1.9%

Source: PubChem BioAssay (National Center for Advancing Translational Sciences (NCATS))
